# High-throughput results: PubChem BioAssay, Broad Institute
# Compounds with a hit are over-represented: about 2.5% of the library has one in this group of screens.
# YB-1 expr inh = YB-1 expression inhibition. U2OS, qRT-PCR YB-1 vs CDIP delta delta Cp, 16 h; active compounds read high; zero = DMSO, each unit about twofold. 30,000 tested, 0.37% active. AID 434959. delta delta Cp (YB-1 minus CDIP) (test concentration not listed);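 active = delta delta Cp rounded down to an integer at or above 3, about 3 SD of DMSO wells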;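 note: higher means less YB-1 transcript or more CDIP transcript relative to DMSO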
# ROS inducer = raises reactive oxygen species in U2OS cancer cells; U2OS ROS induction, H2DCF-DA fluorescence; AID 624156; ROS induction (% of piperlongumine), % at 10 µM; 46,000 tested, 2% active; in the data active = ROS induction above about 79%, passing the limit was not always enough;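 note: 0% = DMSO vehicle median and 100% = reference compound median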
# BJeLR viab HTS = lowers viability of BJeLR cells. BJeLR fibroblasts viability, CellTiterGlo ATP luminescence, 48 h; HRASV12, hTERT and SV40 LT/ST transformed. viability loss activity score, % (concentration not given with the values). 30,000 tested, 0.64% active. AID 2275; in the data active = viability loss activity score above about 50%;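 note: higher score means fewer live cells and less ATP luminescence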
# MITF inhib = MITF inhibition. TRPM1 promoter luciferase, luminescence, 24 h. inhibition, % (test concentration not listed). 37,000 tested, 0.28% active. AID 2240; in the data active = inhibition above about 85%;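 note: human melanocyte line stably carrying TRPM1 promoter luciferase reporter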
# Starred values were filed as active, the others as inactive; nt = no result given.
SMILES,YB-1 expr inh,ROS inducer,BJeLR viab HTS,MITF inhib
C[C@H](CO)N1C[C@H](C)[C@H](CN(C)C(=O)Nc2ccc(F)cc2)Oc2c(NC(=O)Nc3ccccc3)cccc2C1=O,-0.39,-3,-1,3
O=C(CC12CC3CC(CC(C3)C1)C2)N1CCN(c2ccc(F)cc2)CC1,nt,nt,3,nt
C[C@@H]1CCCCO[C@@H](CN(C)S(=O)(=O)c2ccc(Cl)cc2)[C@@H](C)CN([C@H](C)CO)C(=O)c2cc(NS(=O)(=O)c3cccs3)ccc2O1,0.38,94*,nt,20
COc1ccc(Nc2nc(NCCN3CCOCC3)nc3c2cnn3C)cc1Cl,nt,18,3,nt
C[C@H]1O[C@@H](O[C@H]2[C@@H](O)C[C@H](O[C@H]3[C@@H](O)C[C@H](O[C@H]4CC[C@@]5(C)[C@H](CC[C@@H]6[C@@H]5C[C@@H](O)[C@]5(C)[C@@H](C7=CC(=O)OC7)CC[C@]65O)C4)O[C@@H]3C)O[C@@H]2C)C[C@H](O)[C@@H]1O,0.23,-6,99*,45
CCN(CC)C(=S)Sc1ncnc2sc3c(c12)CCCC3,-0.089,92*,-3,15
C[C@@H]1CCCCO[C@H](CN(C)S(=O)(=O)c2ccccc2)[C@@H](C)CN([C@H](C)CO)C(=O)c2cc(NC(=O)c3ccncc3)ccc2O1,0.0017,1,nt,-8
CCc1c(C)c(C#N)c2nc3ccccc3n2c1NCCC(C)C,nt,157*,-3,nt
Cc1cc(C)c(NC(=O)CSc2nc(-c3ccccc3)c(-c3ccccc3)[nH]2)c(C)c1,nt,-5,nt,92*
O=C(NCc1ccccn1)c1nnc(-c2cccc(Cl)c2)o1,nt,nt,1,nt
COc1ccc(S(=O)(=O)N(C)C[C@H]2OCCCC[C@@H](C)Oc3ccc(NS(=O)(=O)c4cccs4)cc3C(=O)N([C@H](C)CO)C[C@@H]2C)cc1,-17,-3,nt,-1
C[C@@H]1CN([C@@H](C)CO)C(=O)c2cccc(NC(=O)Nc3ccccc3)c2O[C@@H]1CN(C)Cc1ccc(-c2ccccc2)cc1,1.1,82*,0,-17
O=c1c2ccccc2nc(SCc2ccc3c(c2)OCO3)n1-c1ccccc1,-0.6,107*,1,29
Cc1ccc(N(Cc2ccco2)C(=O)c2cccc(S(=O)(=O)N(C)C)c2)cc1,nt,138*,nt,10
COC(CNC(=O)c1ccc(CS(=O)c2ccccc2)o1)OC (stereo not given),nt,nt,1,nt
CN(C)CCNC(=O)Cn1ncc2c(=O)oc3ccccc3c21,nt,nt,-4,nt
C[C@@H]1CCCCO[C@@H](CN(C)S(=O)(=O)c2ccccc2)[C@@H](C)CN([C@H](C)CO)C(=O)c2cc(NC(=O)c3ccccc3)ccc2O1,-0.19,132*,nt,19
O=C(O)CCC(=O)Nc1ccc(Cc2ccncc2)cc1,8.6*,-14,-3,-10
COC(=O)/C=C1/C(=O)N/C(=N\c2nc(C)cc(C)n2)N1c1cccc(C)c1,-0.13,103*,-1,-15
Cc1cc(NCCO)n2c(nc3ccccc32)c1C#N,nt,7,2,nt
CCc1ccc(NC(=O)C(CC)Sc2nc3nccnc3c(=O)n2CCc2ccccc2)cc1 (stereo not given),nt,7,0,nt
Cc1ccsc1/C=N/NC(=O)c1ccccn1,0.2,2,nt,nt
CC(=O)N1c2ccc(S(=O)(=O)N3CCc4ccccc43)cc2CC1C (stereo not given),nt,nt,6,nt
C[C@@H]1CN([C@H](C)CO)C(=O)Cc2cc(NS(=O)(=O)c3ccc(F)cc3)ccc2O[C@@H]1CN(C)Cc1ccc(-c2ccccc2)cc1,0.97,107*,nt,-8
COc1cc(-c2cc(=O)c3c(O)c(OC)c(OC)c(OC)c3o2)cc(OC)c1OC,-0.35,99*,-3,-43
SMILES,YB-1 expr inh,ROS inducer,BJeLR viab HTS,MITF inhib
CN1CCc2c(-c3cccs3)nc(OCc3ccccc3Br)c(C#N)c2C1,0.13,168*,3,19
Cc1ccc(S(=O)(=O)N2CCN(c3nc(NC4CCCC4)c4ccccc4n3)CC2)cc1,nt,152*,-9,nt
O=C1C=CC(O)(/C=C/C(=O)OC[C@H]2O[C@@H](Oc3ccc(O)cc3)[C@H](O)[C@@H](OC(=O)/C=C/C3(O)C=CC(=O)C=C3)[C@@H]2O)C=C1,0.08,127*,-2,-5
Cc1ccc(-c2nnc(-n3cnc4cc(C)c(C)cc43)c3ccccc23)cc1,3.8*,28,-4,22
CCCCc1nc2sc3c(NCc4ccccc4)ncnc3c2c2c1COC(C)(C)C2,nt,-9,-5,nt
COc1cc(O)c(C(=O)CCc2ccc(OC)c(OC)c2)c(OC)c1,4.9*,22,-3,-51
C[C@@H]1CN([C@H](C)CO)C(=O)Cc2cc(NC(=O)C3CC3)ccc2O[C@@H]1CN(C)Cc1ccc(Cl)c(Cl)c1,-0.23,164*,nt,9
COc1ccc(Cn2c(SCc3cccc(C(F)(F)F)c3)nc3ncccc3c2=O)cc1,nt,16,5,nt
Fc1ccccc1N1CCN(CCCNc2nc(=S)[nH]c3ccccc23)CC1,nt,14,29,nt
COc1cc(C(=O)OC[C@@]2(O)CO[C@H](OC3C(CO)OC(OC(C)/C=C/C4(O)C(C)CC(O)CC4(C)C)C(O)C3O)[C@@H]2O)cc(OC)c1O (stereo not given in full),3.5*,-6,0,-7
CC1CCCC2OC2C(=O)c2c(O)cc(O)cc2CC(=O)O1 (stereo not given),0.22,-6,-8,2
